Data taken from PubChem BioAssay (NCATS).
Inconclusive results are not listed. Entries that show only a call come without a potency. Calls of active or inactive are those of the source. Unless noted, the call rests on the fitted dose curve.

What was measured:
[1] = molecular target: Glucocorticoid receptor (Homo sapiens) (UniProt P04150); experiment: qHTS assay for small molecule agonists of glucocorticoid receptor signaling (AID 588532; active means well fitted curve in the direction sought with a large enough effect in the signal ratio, with a control signal flat; the % refers to the signal ratio); details: HeLa MMTV-bla, beta-lactamase ratio, agonist, 18 h; stronger effect = higher value; percent of dexamethasone control, DMSO zero
How it was run: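 Quantitative HTS using CellSensor MMTV-bla HeLa cells in charcoal/dextran-treated serum; compounds tested up to 92 uM. After 18 h at 37 C, CCF4 dye reported reporter induction.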

[2] = molecular target: Glucocorticoid receptor (Homo sapiens) (UniProt P04150); experiment: qHTS assay for small molecule antagonists of glucocorticoid receptor signaling (AID 588533; active means well fitted inhibition curve with a large enough effect in the signal ratio, with a control signal flat, not every such curve was filed as active; the % refers to the signal ratio;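 further: cells stimulated with 2 nM dexamethasone as agonist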; further: potency means the concentration at half of the fitted maximal effect); details: HeLa MMTV-bla, GRE beta-lactamase ratio, antagonist mode, 18 h; series mostly up to 76.8 µM
How it was run: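 Antagonist-mode qHTS: compound titrations added to GRE-bla HeLa cells, then dexamethasone 2 nM final; 18 h, 37 C. CCF4 FRET fluorescence normalized to dexamethasone and DMSO; IC50 from Hill fit.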

[3] = qHTS assay for small molecule antagonists of peroxisome proliferator-activated receptor delta signaling (AID 588535; active means well fitted inhibition curve with a large enough effect in the signal ratio, with a control signal flat, not every such curve was filed as active; the % refers to the signal ratio;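 on max response: cells co-treated with a PPAR-delta agonist as stimulator during compound exposure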); details: HEK293T PPARd-UAS-bla, beta-lactamase FRET ratio, 18 h; 460 nm channel
How it was run: (§1)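 Cell-based beta-lactamase assay in antagonist mode: 4000 HEK293T PPAR-delta-UAS-bla cells per well, 5 hr preincubation then 18 hr compound incubation at 37 C. IC50 obtained by Hill equation fitting.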

[4] = molecular target: Peroxisome proliferator-activated receptor delta (Homo sapiens) (UniProt Q03181); experiment: as above; details: HEK293T PPARd-UAS-bla, beta-lactamase FRET ratio, 18 h; series mostly up to 76.7 µM
How it was run: as §1

[5] = molecular target: Peroxisome proliferator-activated receptor gamma (Homo sapiens) (UniProt P37231); experiment: qHTS assay for small molecule agonists of peroxisome proliferator-activated receptor gamma signaling (AID 588536; active means well fitted curve in the direction sought with a large enough effect in the signal ratio, with a control signal flat, not every such curve was filed as active; the % refers to the signal ratio); details: HEK293 PPARg-UAS-bla, beta-lactamase ratio, 16 h, percent of rosiglitazone response, DMSO as zero; series mostly up to 76.7 µM
How it was run: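 Test agents, titrated, stimulated HEK293 UAS-bla cells overnight (16 h, 37 C). Substrate CCF4 was then added for two hours at room temperature before fluorescence reading.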

[6] = molecular target: Vitamin D3 receptor (Homo sapiens) (UniProt P11473); experiment: qHTS assay for small molecule antagonists of vitamin D receptor signaling (AID 588541); details: HEK293T VDR-UAS-bla, beta-lactamase ratio, antagonist mode; series mostly up to 76.7 µM;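 further: receptor activated by calcitriol during compound treatment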
How it was run: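 Antagonist-mode beta-lactamase reporter assay: HEK293T VDR-UAS-bla cells were exposed to titrated compound alongside 1-alpha,25-dihydroxyvitamin D3 at 3 nM final for 16 h. Values were normalized to the 50 nM agonist control and DMSO basal, with IC50 and efficacy from Hill equation fits.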

[7] = molecular target: Vitamin D3 receptor (Homo sapiens) (UniProt P11473); experiment: qHTS assay for small molecule agonists of vitamin D receptor signaling (AID 588543); details: HEK293T VDR-UAS-bla, beta-lactamase ratio, 16 h; series mostly up to 76.8 µM
How it was run: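 VDR-UAS-bla HEK293T cells, 2000/well, 2% charcoal-stripped FBS; compound titration 16 h at 37 C; CCF4 beta-lactamase ratio read. Normalized to 50 nM 1-alpha,25-dihydroxyvitamin D3 (100%) and DMSO; Hill fit gives EC50, efficacy.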

[8] = qHTS assay for small molecule agonists of retinoid X receptor alpha signaling (AID 588544); details: HEK293T RXRa-UAS-bla, beta-lactamase reporter, 18 h; 530 nm emission
[9] = molecular target: Retinoic acid receptor RXR-alpha (Homo sapiens) (UniProt P19793); experiment: as above; details: HEK293T RXRa-UAS-bla, beta-lactamase reporter, 18 h; series mostly up to 76.7 µM
[10] = molecular target: Peroxisome proliferator-activated receptor gamma (Homo sapiens) (UniProt P37231); experiment: qHTS assay for small molecule antagonists of peroxisome proliferator-activated receptor gamma signaling (AID 588537; active means well fitted inhibition curve with a large enough effect in the signal ratio, with a control signal flat, not every such curve was filed as active; the % refers to the signal ratio;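 further: reporter cells co-stimulated with 50 nM rosiglitazone agonist during compound treatment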); details: HEK293 PPARg-UAS-bla, beta-lactamase ratio, antagonist mode; series mostly up to 76.8 µM
How it was run: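 Inhibitors of agonist-stimulated UAS-bla reporter activity were sought in HEK293 cells; rosiglitazone (50 nM) defined full signal and DMSO baseline. Curves fitted to Hill model gave IC50 and efficacy.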

Chain of Glucocorticoid receptor (Homo sapiens) (P04150 whole entry, looked up): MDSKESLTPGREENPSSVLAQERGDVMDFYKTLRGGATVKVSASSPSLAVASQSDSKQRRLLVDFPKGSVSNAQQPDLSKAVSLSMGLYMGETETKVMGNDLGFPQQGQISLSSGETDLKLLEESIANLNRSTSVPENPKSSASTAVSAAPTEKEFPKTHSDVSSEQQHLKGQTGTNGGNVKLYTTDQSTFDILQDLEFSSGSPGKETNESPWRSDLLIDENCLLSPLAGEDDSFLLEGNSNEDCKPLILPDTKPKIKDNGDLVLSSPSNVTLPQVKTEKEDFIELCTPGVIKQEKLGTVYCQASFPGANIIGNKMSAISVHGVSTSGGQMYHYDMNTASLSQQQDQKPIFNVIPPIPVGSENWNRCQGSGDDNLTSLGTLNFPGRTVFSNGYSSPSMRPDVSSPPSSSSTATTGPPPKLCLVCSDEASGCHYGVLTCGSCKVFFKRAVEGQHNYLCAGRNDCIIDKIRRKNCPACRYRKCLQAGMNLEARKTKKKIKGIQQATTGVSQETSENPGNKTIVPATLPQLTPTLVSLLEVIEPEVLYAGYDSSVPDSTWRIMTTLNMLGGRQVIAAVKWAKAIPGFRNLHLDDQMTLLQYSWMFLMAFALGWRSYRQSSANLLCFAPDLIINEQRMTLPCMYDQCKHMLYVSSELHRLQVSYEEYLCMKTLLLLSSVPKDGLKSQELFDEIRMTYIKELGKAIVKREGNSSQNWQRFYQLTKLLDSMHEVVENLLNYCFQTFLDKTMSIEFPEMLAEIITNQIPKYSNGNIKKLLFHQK
Chain of Retinoic acid receptor RXR-alpha (Homo sapiens) (P19793 whole entry, looked up): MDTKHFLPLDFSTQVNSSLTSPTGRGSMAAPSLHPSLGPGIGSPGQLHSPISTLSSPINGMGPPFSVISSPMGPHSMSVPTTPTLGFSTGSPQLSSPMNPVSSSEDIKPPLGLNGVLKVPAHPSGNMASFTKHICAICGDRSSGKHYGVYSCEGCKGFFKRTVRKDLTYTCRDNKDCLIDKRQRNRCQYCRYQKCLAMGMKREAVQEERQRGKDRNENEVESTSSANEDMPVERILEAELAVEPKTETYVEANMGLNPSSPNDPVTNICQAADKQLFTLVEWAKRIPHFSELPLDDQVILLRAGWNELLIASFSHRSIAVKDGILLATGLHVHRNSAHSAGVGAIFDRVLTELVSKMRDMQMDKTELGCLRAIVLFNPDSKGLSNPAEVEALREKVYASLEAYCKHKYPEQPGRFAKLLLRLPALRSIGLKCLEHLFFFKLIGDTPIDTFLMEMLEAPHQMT
Chain of Vitamin D3 receptor (Homo sapiens) (P11473 whole entry, looked up): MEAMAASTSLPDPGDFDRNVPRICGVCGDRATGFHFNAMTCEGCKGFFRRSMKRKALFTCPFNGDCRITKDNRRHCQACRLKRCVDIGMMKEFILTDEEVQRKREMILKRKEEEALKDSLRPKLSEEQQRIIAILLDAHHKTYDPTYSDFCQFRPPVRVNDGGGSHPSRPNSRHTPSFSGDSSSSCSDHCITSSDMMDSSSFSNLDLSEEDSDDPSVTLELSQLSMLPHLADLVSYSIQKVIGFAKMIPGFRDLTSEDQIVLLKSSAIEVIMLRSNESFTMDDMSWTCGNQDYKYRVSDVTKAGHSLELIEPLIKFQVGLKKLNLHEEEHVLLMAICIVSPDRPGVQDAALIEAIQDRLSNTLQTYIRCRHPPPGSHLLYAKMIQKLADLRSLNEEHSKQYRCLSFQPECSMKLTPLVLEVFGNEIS
Chain of Peroxisome proliferator-activated receptor gamma (Homo sapiens) (P37231 whole entry, looked up): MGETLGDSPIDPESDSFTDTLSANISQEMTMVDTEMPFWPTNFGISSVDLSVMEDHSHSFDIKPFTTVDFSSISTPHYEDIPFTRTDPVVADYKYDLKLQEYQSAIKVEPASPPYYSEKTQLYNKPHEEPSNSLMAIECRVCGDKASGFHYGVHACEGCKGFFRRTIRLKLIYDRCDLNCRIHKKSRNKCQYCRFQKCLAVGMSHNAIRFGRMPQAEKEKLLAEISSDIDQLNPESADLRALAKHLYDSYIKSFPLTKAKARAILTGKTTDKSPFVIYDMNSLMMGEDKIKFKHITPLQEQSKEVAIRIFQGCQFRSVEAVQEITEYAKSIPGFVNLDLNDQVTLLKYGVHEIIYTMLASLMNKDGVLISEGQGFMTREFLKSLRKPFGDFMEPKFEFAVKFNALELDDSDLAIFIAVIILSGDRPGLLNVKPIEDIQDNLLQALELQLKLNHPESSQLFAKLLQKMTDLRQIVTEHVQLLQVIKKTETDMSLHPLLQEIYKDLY
Chain of Peroxisome proliferator-activated receptor delta (Homo sapiens) (Q03181 whole entry, looked up): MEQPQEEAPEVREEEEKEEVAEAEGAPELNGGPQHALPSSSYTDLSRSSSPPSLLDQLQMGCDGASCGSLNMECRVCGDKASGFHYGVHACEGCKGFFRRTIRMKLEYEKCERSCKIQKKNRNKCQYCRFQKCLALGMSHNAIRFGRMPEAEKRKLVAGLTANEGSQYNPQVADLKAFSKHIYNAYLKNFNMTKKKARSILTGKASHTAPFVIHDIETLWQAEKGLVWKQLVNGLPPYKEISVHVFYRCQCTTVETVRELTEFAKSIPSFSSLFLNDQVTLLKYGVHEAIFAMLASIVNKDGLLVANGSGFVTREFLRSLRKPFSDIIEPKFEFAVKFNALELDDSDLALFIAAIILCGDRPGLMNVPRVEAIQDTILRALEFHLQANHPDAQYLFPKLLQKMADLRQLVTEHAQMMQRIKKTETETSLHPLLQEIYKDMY

Row | SMILES | activation [1] | Potency [2] | max response [3] [%] | outcome [4] | outcome [5] | outcome [6] | outcome [7] | max response [8] [%] | outcome [9] | outcome [10]
1 | C[C@]12CC[C@@H]3c4ccc(O)cc4CC[C@H]3[C@H]1CC[C@H]2O | -15.8% (inactive) | 15.8 µM (active) | -15.7 | inactive | inactive | inactive | inactive | 14 | inactive | –
2 | CC(C=CC1=C(C)CCCC1(C)C)=CC=CC(C)=CC(=O)Nc1ccc(O)cc1 | 5.23% (inactive) | – | – | – | – | – | inactive | – | – | –
3 | OC[C@@H](O)[C@@H](O)[C@H](O)[C@@H](O)CO | – | – | – | – | inactive | inactive | inactive | -9.11 | inactive | –
4 | O=C1c2cccc(O)c2C(=O)c2c(O)cc(CO)cc21 | -14.5% (inactive) | inactive | – | – | – | inactive | inactive | 11.8 | inactive | inactive
5 | Cc1cc(O)c2c(c1)C(=O)c1cccc(O)c1C2=O | – | inactive | -38.7 | inactive | inactive | inactive | inactive | 0.103 | inactive | inactive
